Laboratory results published in the supplement of paper PMC12669032.

test system: Bacteroides uniformis; assay: growth AUC relative to DMSO control (median of replicates) (fraction); higher = more growth (less inhibition), active = hit call of the paper; settings: 20 µM; 24 h;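 active = AUC reduced over 20% with Padj below 0.05 in at least 2 of 3 replicates; inactive = otherwise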
In short: (§1)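 Hourly OD600 readings over 24 h tracked anaerobic gut bacterial monocultures grown at 37 °C in mGAM from OD600 0.05 with 20 µM compound (1% DMSO). After the minimum OD was set to 0, area under the growth curve was normalised to the plate median of solvent-only wells, or to row and column medians on the industrial chemical plate. Values are medians of three biological replicates grown on separate days.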

Row | SMILES | growth AUC
1 | N#Cc1c(Cl)c(Cl)c(Cl)c(C#N)c1Cl | 0.218 (active)
2 | N#CN=C1SCCN1Cc1ccc(Cl)nc1 | 0.991 (inactive)
3 | CCCCC(C#N)(Cn1cncn1)c1ccc(Cl)cc1 (stereo not drawn) | 0.975 (inactive)
4 | O=C1C(Cl)=C(Cl)C(=O)c2ccccc21 | 0.986 (inactive)
5 | CCOP(=S)(OCC)SCS(=O)(=O)CC | 0.984 (inactive)
6 | Nc1c(Cl)c(F)nc(OCC(=O)O)c1Cl | 0.955 (inactive)
7 | Nc1ccc(Cl)cc1 | 1.02 (inactive)
8 | CCNS(=O)(=O)C(F)(F)C(F)(F)C(F)(F)C(F)(F)C(F)(F)C(F)(F)C(F)(F)C(F)(F)F | 0.966 (inactive)
9 | Cl.NC1=NCCN1Cc1ccc(Cl)nc1 | 1.01 (inactive)
10 | CNC(=O)c1cc(Cl)cc(C)c1NC(=O)c1cc(Br)nn1-c1ncccc1Cl | 0.976 (inactive)
11 | O=C(NC(=O)c1c(F)cccc1F)Nc1cc(Cl)c(Oc2ncc(C(F)(F)F)cc2Cl)c(Cl)c1 | 0.977 (inactive)
12 | COC(=O)NCc1cc(/C(C)=N\OCc2cccc(C)n2)ccc1Cl | 0.902 (inactive)
13 | NCCO.O=C(O)c1nc(Cl)ccc1Cl | 1 (inactive)
14 | CC(=O)O.NC(N)=NCCCCCCCCNCCCCCCCCN=C(N)N | 0.115 (active)
15 | CC1(C)CN=C(NN=C(/C=C/c2ccc(C(F)(F)F)cc2)/C=C/c2ccc(C(F)(F)F)cc2)NC1 | 0.991 (inactive)
16 | CCCN(CC)CC1COC2(CCC(C(C)(C)C)CC2)O1 (stereo not drawn) | 1.04 (inactive)
17 | CCCOP(=S)(OCCC)SCC(=O)N1CCCCC1C (stereo not drawn) | 0.9 (inactive)
18 | CNC(=O)ON=C(CS(C)=O)C(C)(C)C (stereo not drawn) | 1.01 (inactive)
19 | Cc1ccccc1C(=O)Nc1cccc(OC(C)C)c1 | 0.945 (inactive)
20 | COC(=O)/C(C)=C/OP(=S)(OC)OC | 0.96 (inactive)

test system: Bifidobacterium longum subsp. longum; assay: as above; settings: 20 µM; 24 h
In short: as §1

Row | SMILES | growth AUC
21 | CN(C)c1nc(=O)n(C2CCCCC2)c(=O)n1C | 1.01 (inactive)
22 | Nc1c(Cl)c(Cl)c(Cl)c(Cl)c1Cl | 0.949 (inactive)
23 | Oc1ccc(-c2ccccc2)cc1 | 0.899 (inactive)
24 | Cn1cc(-c2ccccc2)c(=O)c(-c2cccc(C(F)(F)F)c2)c1 | 1.04 (inactive)
25 | CCCOCC(=Nc1ccc(Cl)cc1C(F)(F)F)n1ccnc1 | 1.03 (inactive)
26 | O=P(O)(O)CCCl | 1.07 (inactive)
27 | CCNc1nc(NC(C)C)[nH]c(=O)n1 | 0.962 (inactive)
28 | CC1=NNC(=O)N(/N=C/c2cccnc2)C1 | 0.993 (inactive)
29 | S=C1NCCN1 | 0.947 (inactive)
30 | COC(=O)N(C(=O)N1CO[C@@]2(C(=O)OC)Cc3cc(Cl)ccc3C2=N1)c1ccc(OC(F)(F)F)cc1 | 0.83 (inactive)
31 | Clc1ccccc1Cl | 1.11 (inactive)
32 | C#CCC1=C(C)C(OC(=O)C2C(C=C(C)C)C2(C)C)CC1=O (stereo not drawn) | 1.02 (inactive)
33 | Cc1nnc(-c2ccccc2)c(=O)n1N | 1.04 (inactive)
34 | COC(=O)c1ccccc1CS(=O)(=O)NC(=O)Nc1nc(OC)cc(OC)n1 | 1.05 (inactive)
35 | CCCCCCCCCc1ccc(O)cc1 | 0.929 (inactive)
36 | COP(N)(=S)Oc1ccccc1C(=O)OC(C)C (stereo not drawn) | 1.03 (inactive)
37 | O=C(NCCc1ncc(C(F)(F)F)cc1Cl)c1ccccc1C(F)(F)F | 0.974 (inactive)
38 | CCN(Cc1ccc(Cl)nc1)/C(=C/[N+](=O)[O-])NC | 0.983 (inactive)
39 | N#Cc1c(Cl)c(Cl)c(Cl)c(C#N)c1Cl | 0.782 (active)

Row | SMILES | growth AUC
40 | N#CN=C1SCCN1Cc1ccc(Cl)nc1 | 1.04 (inactive)
41 | CCCCC(C#N)(Cn1cncn1)c1ccc(Cl)cc1 (stereo not drawn) | 1.04 (inactive)
42 | O=C1C(Cl)=C(Cl)C(=O)c2ccccc21 | 0.904 (inactive)
43 | CCOP(=S)(OCC)SCS(=O)(=O)CC | 0.951 (inactive)
44 | Nc1c(Cl)c(F)nc(OCC(=O)O)c1Cl | 0.917 (inactive)
45 | Nc1ccc(Cl)cc1 | 1.04 (inactive)
46 | CCNS(=O)(=O)C(F)(F)C(F)(F)C(F)(F)C(F)(F)C(F)(F)C(F)(F)C(F)(F)C(F)(F)F | 0.905 (inactive)
47 | Cl.NC1=NCCN1Cc1ccc(Cl)nc1 | 1.02 (inactive)
48 | CNC(=O)c1cc(Cl)cc(C)c1NC(=O)c1cc(Br)nn1-c1ncccc1Cl | 0.969 (inactive)
49 | O=C(NC(=O)c1c(F)cccc1F)Nc1cc(Cl)c(Oc2ncc(C(F)(F)F)cc2Cl)c(Cl)c1 | 1.14 (inactive)
50 | COC(=O)NCc1cc(/C(C)=N\OCc2cccc(C)n2)ccc1Cl | 1.03 (inactive)
51 | NCCO.O=C(O)c1nc(Cl)ccc1Cl | 1.04 (inactive)
52 | CC(=O)O.NC(N)=NCCCCCCCCNCCCCCCCCN=C(N)N | 0.136 (active)
53 | CC1(C)CN=C(NN=C(/C=C/c2ccc(C(F)(F)F)cc2)/C=C/c2ccc(C(F)(F)F)cc2)NC1 | 0.998 (inactive)
54 | CCCN(CC)CC1COC2(CCC(C(C)(C)C)CC2)O1 (stereo not drawn) | 0.79 (inactive)
55 | CCCOP(=S)(OCCC)SCC(=O)N1CCCCC1C (stereo not drawn) | 1.06 (inactive)
56 | CNC(=O)ON=C(CS(C)=O)C(C)(C)C (stereo not drawn) | 0.955 (inactive)
57 | Cc1ccccc1C(=O)Nc1cccc(OC(C)C)c1 | 1.02 (inactive)
58 | COC(=O)/C(C)=C/OP(=S)(OC)OC | 1.02 (inactive)
